Rows were chosen to be rich in hits. Some 0.77% of all compounds tested hit in one or more screens of this group.
NS1 function inh – influenza NS1 inhibition; Potency, µM (titrated, usually from 46.1 µM), for inactives: top-dose activity, positive = more growth; actives 0.4% (n = 270,000); AID 2326; calls by dose curve; also: actives are rising curves; nearly all actives have a fitted effect of over 50% in size
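A cell-based growth assay was used: compounds that relieve NS1-induced slow growth of budding yeast raise OD600. Assay medium was yeast nitrogen base with ammonium sulphate and -URA supplement, pH 6.0, with 2% galactose.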
TbPYK inhibitor – inhibitors of Trypanosoma brucei pyruvate kinase; Q57TT1; TbPYK enzyme, Kinase-Glo Plus ATP luminescence, 45 min; actives 0.12% (n = 410,000); Potency, µM (highest dose often 76.8 µM), for inactives: at the top dose activity, negative = inhibition, most hits filed as inhibitors; also: % is scaled to controls: 0 for no effect and ±100 for the full control effect; nearly all actives have a fitted effect of over 50% in size
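Glycolytic pyruvate kinase of T. brucei was incubated with substrate, test compound and 130 uM ADP for 45 minutes at room temperature. Luminescent Kinase-Glo Plus signal was measured after 10 minutes.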
LmPK inh – inhibitors of Leishmania mexicana pyruvate kinase | Q27686 | purified LmPK, Kinase-Glo ATP luminescence, 1 h | Potency, µM (doses to about 57.5 µM), without a hit: at the highest dose activity change, negative = inhibition, most hits filed as inhibitors | actives 0.37% (n = 290,000); also: % is scaled to controls: 0 for no effect and ±100 for the full control effect
Target sequence (Q27686 whole entry, looked up): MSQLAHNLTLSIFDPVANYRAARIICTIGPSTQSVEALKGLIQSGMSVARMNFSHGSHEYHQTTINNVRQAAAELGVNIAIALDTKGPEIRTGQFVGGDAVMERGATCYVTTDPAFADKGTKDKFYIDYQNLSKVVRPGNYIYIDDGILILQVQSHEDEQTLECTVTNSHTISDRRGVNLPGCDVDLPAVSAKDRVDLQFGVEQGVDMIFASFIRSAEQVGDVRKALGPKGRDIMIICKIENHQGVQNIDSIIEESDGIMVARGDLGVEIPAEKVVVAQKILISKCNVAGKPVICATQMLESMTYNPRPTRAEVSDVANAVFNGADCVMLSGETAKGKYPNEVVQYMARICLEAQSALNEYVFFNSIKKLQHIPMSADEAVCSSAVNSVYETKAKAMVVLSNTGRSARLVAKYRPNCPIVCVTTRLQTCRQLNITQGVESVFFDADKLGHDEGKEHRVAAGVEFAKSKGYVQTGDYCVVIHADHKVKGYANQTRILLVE
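qHTS format; LmPK 0.1 nM; substrates PEP 0.5 mM and ADP 0.1 mM. One-hour room-temperature incubation, then coupled luciferase luminescence; 0.5 nM enzyme wells mark activation.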
RE007 growth inh – less growth of the S. pombe RE007 Vpr strain | S. pombe RE007 Vpr strain, BacTiter-Glo ATP luminescence, 24 h | Potency, µM (doses to about 92.2 µM), inactives show at the highest dose activity change, negative = less growth, hits mostly inhibitors | actives 0.21% (n = 360,000) | AID 651644; active = well fitted falling curve with a large enough effect; inconclusive = small, poorly fitted or top-dose-only effect; inactive = no such curve, though single readings can be large or run the other way; also: % is scaled to controls: 0 for no effect and ±100 for the full control effect; nearly all actives have a fitted effect of over 50% in size
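Fission yeast RE007 carrying one integrated HIV-1 vpr copy, seeded at OD 0.01 in PMG+AL medium with 23 nL pinned compound. Grown 24 h at 30 degrees; viability read by BacTiter-Glo luminescence after 5 min.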
* marks the source's active call; other numbers are inactive results; u = inconclusive; x = no result shown; [ ] = dose if it differs, or a comment. Unless noted, calls follow the shape of the dose curve; as a rule, active = well fitted curve in the direction sought with a large enough effect; inconclusive = small, poorly fitted or top-dose-only effect, or another doubt; inactive = no such curve, though single readings can be large; an effect the other way counts as inactive or inconclusive. Potency is read from the fitted curve at half-maximal effect.

SMILES	NS1 function inh	TbPYK inhibitor	LmPK inh	RE007 growth inh
COc1ccc(NC(=O)N2CCCC3(CCN(C(=O)c4csnn4)CC3)C2)cc1	x	1%	x	x
Cc1cc(/C(N)=N/OC(=O)c2ccc(Cl)cc2)no1	-4%	-3%	16µM*	-24%
COc1ccc(C(=O)/C=C/Nc2cccc(O)c2)cc1	-106%	x	25µM*	-11%[3.69 µM]
CCc1ccc(-n2cnc3cc(C(=O)NCc4ccc(C)cc4)ccc32)cc1	x	0%	x	x
CCOc1ccc(NC(=O)CN2C(=O)COc3ccc(S(=O)(=O)NC4CCCC4)cc32)cc1	x	-8%	x	x
CCNC(=S)NNC(=O)c1cc(-c2cccc(C)c2)nc2ccccc12	-6%	-3%	u	u
Cc1ccc(-c2nc(-c3ccccn3)no2)cc1[N+](=O)[O-]	-2%	7%	14µM*	u
CC[n+]1c(/C=C/c2ccc(N(C)C)cc2)ccc2ccccc21	-35%	u	u	13µM*
Cc1cccc(-n2c(-c3ccc(Br)o3)n[nH]c2=S)c1	x	u	x	-4%
Cc1ccc(C(=O)Nc2ccc3c(c2)OCO3)cc1NC(=O)c1ccco1	x	0%	3%	16%
O=C1C=CC2(O[C@H](c3ccccc3)[C@@H](c3ccccc3)O2)[C@H](Sc2ccccc2O)C1	x	u	x	40µM*
CC(CSC(=O)c1ccccc1)C(=O)N1CC(Sc2ccccc2)CC1C(=O)O (stereo not drawn)	x	0%	x	x
COc1ccc(/C=C/c2cc(C(=O)O)c3ccccc3n2)cc1	3%	-10%	11µM*	u
CCN(CC)c1ccc(-c2nc(-c3ccccn3)no2)cc1[N+](=O)[O-]	x	-4%	x	x
CC#CCN1c2ccccc2[C@]23C[C@@H](C(=O)OC)N(S(=O)(=O)c4ccc(C#N)cc4)C2=NC(C(=O)OC)=C(C(=O)OC)[C@H]13	x	x	1%[11.5 µM]	x
O=C(Nc1ccc2nc(SCC(=O)N3CCCc4ccccc43)sc2c1)c1cccc(Cl)c1	x	1%	x	x
O=C(CCCN1CCN(c2ccc(F)cc2)CC1)NC1c2ccccc2CSc2ccccc21 (stereo not drawn)	x	-8%	x	x
Cc1[nH]c2ccccc2c1CC#N	-2%	-7%	-1%	29%
COc1cccc(-c2nn3c(=O)cc(CN4CCN(S(=O)(=O)c5ccc(C)cc5)CC4)nc3s2)c1	x	5%	x	x
Cc1nc2ccc(Cl)cc2[nH]1	x	2%	x	-8%
CCCCc1ccc(-n2c(Cc3cccs3)n[nH]c2=S)cc1	11%	7.9µM*	-6%	11%
CCn1c(-c2ccc3[nH]c(C)c(C)c3c2)n[nH]c1=S	-50%	u	28µM*	-1%
Nc1nc2c(ncn2[C@@H]2O[C@H](CO)[C@@H](O)[C@@H]2O)c(=[SH+])[nH]1.O=[N+]([O-])c1ccc(O)[c]([Hg])c1	-6%	x	x	x
S=c1[nH]nc(-c2ccc3ccccc3n2)n1-c1ccccc1	14%	u	28µM*	x
Cc1ccc(CN2CCN(/N=C/c3ccccc3)CC2)cc1	0%	-10%	0%	-1%
SMILES	NS1 function inh	TbPYK inhibitor	LmPK inh	RE007 growth inh
c1ccc(-c2noc(-c3cccnc3)n2)nc1	u	-29%	14µM*	-10%
Oc1ccc(-c2n[nH]c(=S)n2-c2ccc3c(c2)OCCO3)cc1	16%	4.5µM*	u	18%
Cc1ccccc1NC(=O)c1cc2ccccn2n1	-4%	11%	13µM*	-20%
CCCCCN1C(C(=O)c2ccccc2)=C(NC(=O)c2ccc(OC)cc2)c2ccccc2S1(=O)=O	x	0%	x	x
S=c1[nH]nc(Cc2cccs2)n1-c1cccc2ccccc12	-5%	u	7.9µM*	x
O=C(Oc1ccc(Cl)c2cccnc12)c1cccc([N+](=O)[O-])c1	20%	-5%	1%	u
COc1ccc(CCN2C(=O)C=CC2=O)cc1OC	x	u	x	5.6µM*
CC(OC(=O)/C=C/c1ccc2ccccc2n1)C(=O)N(C)c1ccccc1 (stereo not drawn)	x	-1%	x	39%
CCCCCCCCCCCCCCCCn1cc[n+](CC(C)=O)c1	x	-4%	3%	32µM*
Cc1c(F)cccc1NS(=O)(=O)c1cccs1	x	2%	x	x
CC[n+]1ccccc1/C=C/c1ccc(N(C)C)cc1	x	2%	3%	-23%
C[C@H]1[C@@H](OC(=O)CCC(=O)O)OC2OC3(C)CC[C@H]4[C@H](C)CC[C@@H]1[C@@]24OO3 (stereo partly drawn)	x	3%	x	x
CCOc1ccc(Nc2nc(N)c3ccccc3n2)cc1	-12%	u	-4%	u
Cc1ccc2nc(-c3ccccn3)oc2c1	-14%	-25%	16µM*	u
c1ccc2cc(NCNc3ccc4ccccc4c3)ccc2c1	-40%	x	x	x
CC1=NN(c2ccc([N+](=O)[O-])cc2)C(=O)/C1=C\N(C)C	1%	-19%	16µM*	6.3µM*
c1ccc(-c2noc(-c3ccno3)n2)nc1	2%	0%	-9%	-10%
N#C/C(=C/c1ccc(N2CCOCC2)o1)c1ccc(Br)cc1	-13%	25µM*	2%	-5%
CN(Cc1nc(C(c2ccccc2)c2ccccc2)no1)CC1COCCO1 (stereo not drawn)	2%	4%	14µM*	23%
Cc1ccc(NC(=O)c2cc(N3C(=O)C=CC3=O)ccc2N2CCOCC2)cc1Cl	-48%	0%	18%	7.9µM*
O=C(/C=C/c1ccco1)Nc1cccnc1Cl	1%	u	16µM*	-2%
S=c1[nH]nc(Cn2c(-c3ccccn3)nc3ccccc32)n1-c1ccc2c(c1)OCCO2	6%	16µM*	u	-8%
OCC[n+]1c2ccccc2nc2ccc(N3CCOCC3)cc21	5%	-21%	16µM*	-29%
Cc1nc(Nc2ccccc2)sc1-c1ccccc1	-5%	-5%	-9%	35µM*
COc1ccccc1CNC(=O)c1nnn(CC(=O)Nc2c(C)cccc2C)c1N	x	-5%	x	x
SMILES	NS1 function inh	TbPYK inhibitor	LmPK inh	RE007 growth inh
Cn1c(N)c(C(=O)Nc2cccc(Cl)c2)c(=O)n(C)c1=O	4%	2%	-9%	-11%
COc1ccccc1/C=N/Nc1nccnc1Cl	1%	-5%	16µM*	-21%
CC(C)c1cc[n+](-c2nc([O-])sc2C=O)cc1	2%	28µM*	-1%	-17%
CN(C)CCNC(=O)c1ccc(Cn2c(=O)c3cccn3c3cccnc32)cc1	x	13%	x	x
CC(=O)[C@]1(O)CC[C@@H]2[C@H]3C[C@@H](C)C4=CC(=O)CC[C@@]4(C)C3[C@@H](O)C[C@]21C (stereo partly drawn)	-3%	x	x	x
CN(C(=O)c1ccco1)c1nc2c(s1)CCCC2	-73%	-18%	25µM*	u
N/C(=N\N=C\c1ccc2c(c1)OCO2)c1nonc1N	7%	-17%	11µM*	-19%
COc1cc(/C=C2\SC(c3ccc(C)cc3)=NC2=O)ccc1O	-3%	u	28µM*	-12%
Cc1ccccc1-c1noc(-c2ccc(Cl)cc2)n1	-4%	-6%	-10%	5%
O=C(/C=C/c1ccccc1Cl)Nc1ccccc1	-63%	-9%	14µM*	u
